BAZ2B block = BAZ2B (human) inhibition; Q9UIF8; AID 504333; Potency, µM (highest dose often 114 µM), without a hit: top-dose activity change, negative = inhibition, usual class: inhibitors; AlphaScreen BAZ2B-H3K14Ac peptide displacement; 4.4% of 360,000 active; note: potency is the fitted concentration of half-maximal effect; % is set by controls: 0 for no effect and ±100 for the full control effect; nearly all actives have a fitted effect of over 60% in size
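Multi-concentration screen (max 110 uM) measuring displacement of acetylated histone H3 peptide from BAZ2B by AlphaScreen, using 50 nM protein, 50 nM peptide and 10 ug/mL streptavidin donor plus Ni-chelate acceptor beads.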
JMJD2A Tudor = blocks the human JMJD2A Tudor domain. AlphaScreen JMJD2A-Tudor / H3K4me3 peptide binding. 4.4% of 390,000 active. Potency, µM (series often up to 114 µM), inactives show at the top dose activity change, negative = inhibition, most hits filed as inhibitors; note: potency is the fitted concentration of half-maximal effect; % is set by controls: 0 for no effect and ±100 for the full control effect; nearly all actives have a fitted effect of over 50% in size
G9a block = inhibitors of human histone lysine methyltransferase G9a. G9a H3K9 monomethylation, AlphaScreen, 2 h. Potency, µM (top dose mostly 102 µM), for inactives: at the highest dose activity, negative = inhibition, hits mostly inhibitors. 8.8% of 350,000 active; note: potency is the fitted concentration of half-maximal effect; % is set by controls: 0 for no effect and ±100 for the full control effect; nearly all actives have a fitted effect of over 75% in size
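AlphaScreen detection with an anti-monomethyl H3K9 antibody quantified product after a 2 h room-temperature reaction containing 500 nM biotinylated H3K9 peptide, 20 µM SAM and 20 nM enzyme, which had been preincubated 15 min with compound.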
HP1b binding inh = blocks HP1-beta chromodomain binding to methylated histone tails; AID 540317; 0.56% of 390,000 active; AlphaScreen HP1-beta / biotin-H3K9me3 peptide binding; Potency, µM (highest dose often 114 µM), for the others: top-dose activity change, negative = inhibition, actives largely listed as inhibitors; P83916; note: potency is the fitted concentration of half-maximal effect; nearly all actives have a fitted effect of over 70% in size
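HP1-beta protein (50 nM final) preincubated 30 min at room temperature with biotinylated H3(1-18)K9me3 peptide (50 nM) in PBS pH 7.4, 0.01% Tween-20, then compound added for 30 min. AlphaScreen streptavidin donor/nickel chelate acceptor beads (10 ug/mL final), 30 min dark, luminescence read.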
PI5P4Ka inh = inhibitors of human PI5P4K alpha | P48426 | PI5P4Kalpha enzyme, ADP-Glo luminescence, 60 min; stronger effect = lower value | max response, % | 1.2% of 330,000 active | AID 652105; active = max response of -50% or lower; inconclusive = between -30% and -50%; inactive = -30% or higher; note: value at the top dose of about 77 µM; % is set by controls: 0 for no effect and ±100 for the full control effect
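Luminescence from ADP-Glo served as readout of PI5P4Kalpha activity in a qHTS format. Reaction: enzyme, substrate, compound, ATP at 5 microM final, 60 min at RT.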
PLK1 PBD block = inhibitors of human PLK1 polo-box domain binding | Plk1 PBD binding of FITC phosphopeptide, fluorescence polarization | Potency, µM, without a hit: max response, negative = inhibition, most hits filed as inhibitors | 2.8% of 360,000 active | AID 720504; note: potency is the fitted concentration of half-maximal effect; series mostly up to about 57 µM; % is set by controls: 0 for no effect and ±100 for the full control effect; nearly all actives have a fitted effect of over 65% in size
ADP-Glo counter = interferes with ADP-Glo detection without enzyme present. shares compounds with PI5P4Ka inh. Potency, µM (series often up to 76.9 µM), without a hit: top-dose activity change, negative = inhibition, hits mostly inhibitors. 1,100 tested, under 10 active. ADP-Glo detection counter-screen, luciferase luminescence, no enzyme
TbPYK confirm = confirmation of Trypanosoma brucei pyruvate kinase inhibitors; recombinant TbPYK, Kinase-Glo ATP luminescence; 67% of 890 active; Potency, µM (top dose mostly 76.9 µM), without a hit: at the top dose activity change, negative = inhibition, hits mostly inhibitors; shares compounds with PLK1 PBD block; note: potency is the fitted concentration of half-maximal effect; % is set by controls: 0 for no effect and ±100 for the full control effect; nearly all actives have a fitted effect of over 70% in size
TbPYK ADP-Glo = TbPYK inhibition, orthogonal confirmation; shares compounds with PLK1 PBD block; recombinant TbPYK, ADP-Glo luminescence, 60 min; Potency, µM (top dose mostly 76.9 µM), for inactives: top-dose activity change, negative = inhibition, hits mostly inhibitors; 62% of 890 active; AID 720584; note: potency is the fitted concentration of half-maximal effect; % is set by controls: 0 for no effect and ±100 for the full control effect; nearly all actives have a fitted effect of over 75% in size
* hit, by the source's call; [ ] = dose if it differs, or a comment. This is a sample that favours compounds with a hit; in the whole collection about 12% have one here. Unless noted, calls come from the whole dose curve; as a rule, active = well fitted curve in the direction sought with a large enough effect; inconclusive = small, poorly fitted or top-dose-only effect, or another doubt; inactive = no such curve, though single readings can be large; an effect the other way counts as inactive or inconclusive.

How did O=C(NCc1ccco1)C1Cc2c(-c3cccc(F)c3)ccnc2O1 (stereo not drawn) do in these assays?
PI5P4Ka inh: -65*; PLK1 PBD block: -11%; ADP-Glo counter: -4%

What do the screens show for `CC(NC(=O)c1sc2cc([N+](=O)[O-])ccc2c1Cl)C(C)(C)C` (stereo not drawn)?
BAZ2B block: -16%; JMJD2A Tudor: 50µM*; G9a block: 1.6µM*; HP1b binding inh: 6.3µM*; PI5P4Ka inh: -52*; PLK1 PBD block: 1.2µM*; ADP-Glo counter: -3%; TbPYK confirm: 4µM*; TbPYK ADP-Glo: 11µM*

Results for CCOC(=O)c1c(C(F)(F)F)cc(-c2ccc(F)cc2)nc1C ?
BAZ2B block: 79%; JMJD2A Tudor: 33%[57.1 µM]; G9a block: 92%; HP1b binding inh: 215%; PI5P4Ka inh: 12; PLK1 PBD block: -3%

Results for COc1ccc([N+](=O)[O-])cc1NC(=S)NC(=O)C(C)(C)C ?
BAZ2B block: -14%; JMJD2A Tudor: 7%; G9a block: inconclusive; HP1b binding inh: 30%; PI5P4Ka inh: 7; PLK1 PBD block: inconclusive

How did CCOc1ccc(-c2cccc(NS(=O)(=O)c3c(C)cc(C)cc3C)c2)nn1 do in these assays?
BAZ2B block: -17%; JMJD2A Tudor: -19%; G9a block: -5%[59 µM]; HP1b binding inh: 15%[57 µM]

How did Cc1cccc(N2C(=O)c3ccccc3C2=O)n1 do in these assays?
BAZ2B block: 10%; JMJD2A Tudor: -10%; G9a block: 0%; HP1b binding inh: 5%; PI5P4Ka inh: 2; PLK1 PBD block: -1%

Results for CCc1c(C)sc(NC(=O)c2ccoc2C)c1C(N)=O ?
BAZ2B block: inconclusive; JMJD2A Tudor: 56µM*; G9a block: 7.1µM*; HP1b binding inh: 28µM*; PI5P4Ka inh: -66*; PLK1 PBD block: 2.7µM*; ADP-Glo counter: -3%; TbPYK confirm: 14µM*; TbPYK ADP-Glo: 16µM*

Results for CCC(C)Sc1cc(-c2nc3ccc(Cl)cn3c2NC2CCCCC2)ccc1OC (stereo not drawn) ?
JMJD2A Tudor: inconclusive; HP1b binding inh: 12%; PI5P4Ka inh: 0; PLK1 PBD block: 1%

Results for COc1ccccc1CNc1nc(NCc2ccc3occc3c2)c2sccc2n1 ?
PLK1 PBD block: 4%; ADP-Glo counter: 1%

How did CCc1ccc(N2CC(C(=O)NC3CCCCC3C)CC2=O)cc1 (stereo not drawn) do in these assays?
BAZ2B block: -2%; JMJD2A Tudor: -10%; G9a block: -1%[12.7 µM]; HP1b binding inh: 25%; PI5P4Ka inh: 1; PLK1 PBD block: -6%

What do the screens show for `COc1ccc2c(c1)C=C(CN1CCN(Cc3ccccc3C)C(CCO)C1)CO2` (stereo not drawn)?
BAZ2B block: inconclusive; JMJD2A Tudor: 50µM*; G9a block: inconclusive; HP1b binding inh: -30%; PI5P4Ka inh: -2; PLK1 PBD block: -27%; ADP-Glo counter: 0%

What do the screens show for `C[C@H](NC(=O)c1cc2c(cn1)[nH]c1ccccc12)C(=O)O`?
BAZ2B block: 50µM*; JMJD2A Tudor: 45µM*; G9a block: 1.4µM*; HP1b binding inh: 28µM*; PI5P4Ka inh: -67*; PLK1 PBD block: 2.7µM*; ADP-Glo counter: -6%; TbPYK confirm: 5µM*; TbPYK ADP-Glo: 14µM*
